ELG1 repair inh: inhibitors of ELG1-dependent DNA repair in HEK293T cells | HEK293T ELG1-luciferase reporter, luminescence, 16 h; DNA damage induced by 5-fluorouridine | Potency, µM (highest dose often 46.1 µM), for the others: top-dose activity change, negative = inhibition, usual class: inhibitors | hit rate 2.3% among 330,000; note: potency is the fitted concentration of half-maximal effect; nearly all actives have a fitted effect of over 55% in size
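Luminescence from the luciferase reporter, measured 30 min after ONE-Glo reagent at room temperature, was the read-out. Beforehand, 2,000 cells per well were exposed for 16 hr at 37 °C to 5-fluorouridine together with compound or vehicle.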
DT40 TDP1 no CPT: qHTS for Inhibitors of human tyrosyl-DNA phosphodiesterase 1 (TDP1): qHTS in cells in absence of CPT; DT40 Tdp1-/- hTDP1 cells, no CPT, ATP luminescence, 48 h; Potency, µM (series often up to 46.2 µM), for inactives: top-dose activity change, negative = growth inhibition, usual class: inhibitors; hit rate 15% among 420,000; AID 686978, 2013; note: potency is the fitted concentration of half-maximal effect; nearly all actives have a fitted effect of over 55% in size
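Chicken DT40 Tdp1-/- cells complemented with human TDP1, screened without camptothecin (DMSO vehicle only), 400 cells/well. Compounds pin-transferred, cells incubated at 37 °C for at least 48 hr. Growth read as ATP-dependent luminescence (CellTiter-Glo, 30 min at RT).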
Giardia kill: kills Giardia lamblia. Giardia lamblia trophozoite viability. activity change, % at 7.66 µM, hits read low. hit rate 0.15% among 340,000. AID 540267; in the data active = activity change below about -80%; inconclusive = between about -30% and that limit;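 note: parasites exposed to compound for two days anaerobically before the ATP read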
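Trophozoites 100 cells/well + cpd; 48 hrs, 37 deg C, anaerobic. ATPLite 1-Step added, 15-30 min RT, luminescence read (ATP-based viability).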
IL-1B inflam inh: blocks inflammasome-driven IL-1 beta release | THP-1 LPS/ATP IL-1B secretion, AlphaLISA, 16 h; hits give low values | activity change, % at 57.5 µM | hit rate 4.7% among 360,000; in the data active = activity change below about -50%; inconclusive = mostly about -30% to -49%
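THP-1 cells pretreated 1 hr with compounds (up to 57.5 uM final), then stimulated with LPS (250 ng/mL final) plus ATP (1.25 mM final); secreted IL-1B measured by AlphaLISA after 16 hr, decreased signal indicating inhibition.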
TDP1 block: TDP1 (human) enzyme inhibition | Q9NUW8 | recombinant TDP1, AlphaScreen DNA substrate cleavage | Potency, µM (highest dose often 130 µM), for inactives: at the highest dose activity change, negative = inhibition, most hits filed as inhibitors | hit rate 0.28% among 350,000 | AID 485290; note: potency is the fitted concentration of half-maximal effect; nearly all actives have a fitted effect of over 40% in size
Target sequence (Q9NUW8 whole entry, looked up): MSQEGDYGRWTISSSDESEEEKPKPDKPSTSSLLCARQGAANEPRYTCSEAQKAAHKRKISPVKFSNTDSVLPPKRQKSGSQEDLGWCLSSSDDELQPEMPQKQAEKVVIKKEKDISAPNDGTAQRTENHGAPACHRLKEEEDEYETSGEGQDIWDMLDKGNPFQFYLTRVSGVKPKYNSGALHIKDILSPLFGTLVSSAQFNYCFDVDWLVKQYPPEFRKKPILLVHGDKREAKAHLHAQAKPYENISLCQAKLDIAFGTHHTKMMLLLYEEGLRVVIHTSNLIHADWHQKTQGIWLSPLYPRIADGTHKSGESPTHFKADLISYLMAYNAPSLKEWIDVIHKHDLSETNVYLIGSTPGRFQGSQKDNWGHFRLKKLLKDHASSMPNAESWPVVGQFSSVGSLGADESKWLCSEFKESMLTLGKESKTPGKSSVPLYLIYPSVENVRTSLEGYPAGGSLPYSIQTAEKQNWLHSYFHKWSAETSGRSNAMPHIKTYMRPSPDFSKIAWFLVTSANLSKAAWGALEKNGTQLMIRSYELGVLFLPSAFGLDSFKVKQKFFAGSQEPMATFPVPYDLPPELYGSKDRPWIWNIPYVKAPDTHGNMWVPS
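Recombinant human Tdp1 (E. coli-expressed, 1 nM final) preincubated with compounds 15 min at room temperature, then 5'-biotin/3'-phosphotyrosine-FITC DNA substrate (15 nM final) added for 5 min. AlphaScreen beads (10 ug/ml final) added 10 min; cleavage lowers signal.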
DT40 TDP1 CPT: DT40-hTDP1 cell growth loss with CPT; chicken DT40 Tdp1-/-;hTDP1 cells + 20 nM CPT, ATP luminescence, 48 h; Potency, µM (highest dose often 46.2 µM), for inactives: top-dose activity change, negative = growth inhibition, most hits filed as inhibitors; hit rate 12% among 420,000; AID 686979; note: potency is the fitted concentration of half-maximal effect; nearly all actives have a fitted effect of over 55% in size
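Cell growth measured by CellTiter-Glo luminescence after a minimum 48 h, 37 C compound exposure with 20 nM CPT in Tdp1-knockout DT40 cells stably expressing hTDP1, seeded 400/well; qHTS titration format.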
An asterisk follows results filed as active; i = inactive; ? = inconclusive; . = no result given; [ ] = another dose, or the depositor's remark. An excerpt weighted towards active compounds, which were near 19% of everything screened. Unless noted, calls come from the whole dose curve; as a rule, active = well fitted curve in the direction sought with a large enough effect; inconclusive = small, poorly fitted or top-dose-only effect, or another doubt; inactive = no such curve, though single readings can be large; an effect the other way counts as inactive or inconclusive. % is set by controls: 0 for no effect and ±100 for the full control effect.

SMILES	ELG1 repair inh	DT40 TDP1 no CPT	Giardia kill	IL-1B inflam inh	TDP1 block	DT40 TDP1 CPT
O=C(Nc1cc(Cl)cc(Cl)c1)c1ccc(F)c(S(=O)(=O)NCc2ccccc2Cl)c1	.	10µM*	.	.	8%	-99%
O=C(N1CCCCC1)C1(S(=O)(=O)c2ccccc2)CC=CC1	22%	8.2µM*	36	16	.	21µM*
CC(C)Cn1c(N)c(C(=O)COC(=O)c2cccc(Cl)c2)c(=O)n(C)c1=O	21µM*	?	-7	40	0%	0%
O=C(Nc1cccc([N+](=O)[O-])c1)Nc1cccs1	-27%	?	4	?	6%	23µM*
NC(=S)NN=C(Cc1ccccc1)Cc1ccccc1	?	3.7µM*	8	-13	5%	5.8µM*
CS(=O)(=O)c1ccc(C(=O)OCC(=O)N2CC(=O)Nc3ccccc32)cc1[N+](=O)[O-]	.	0.71µM*	16	.	1%	1.1µM*
CC1(C)CO[C@H](CC(=O)O)CN1	.	-13%	.	.	8%[56.1 µM]	-5%
COc1ccccc1-c1noc2c1C(=O)N(Cc1cn(-c3ccccc3)nn1)CC2	.	?	.	2	.	-22%
COC(=O)c1cc2sc(C)cc2n1Cc1nc(-c2cccc(Br)c2)oc1C	.	-29%	.	.	5%	0%
Cc1c(C(=O)N(C)C2CCOC2)sc2ncnc(NCC3(c4ccccc4)CCOCC3)c12 (stereo unspecified)	.	-23%	.	.	.	-20%
CCOc1ccc(CC(=NCCc2ccccc2)C2=C(O)CC(C)(C)CC2=O)cc1OCC	?	16µM*	1	-66*	-3%	15µM*
CCCNC(=O)C1(C)CCN(Cc2cccc(OC(=O)c3ccccc3)c2)C1 (stereo unspecified)	.	1%	.	-23	.	-6%
COc1ccc(-n2nnc(-c3nsc(NC(=O)c4cccs4)n3)c2C)cc1OC	.	-28%	.	.	-13%	-28%
O=C(NC1=C(Nc2ccc(Cl)cc2)C(=O)c2ccccc2C1=O)c1ccccc1	?	16µM*	-15	?	7%	23µM*
Cc1ccc(C(=O)Nc2ccc(C(=O)OCc3cc(=O)n4ccsc4n3)cc2)cc1	.	0%	.	.	22µM*	18%
CC(=O)NC(Cc1cccc(C)c1)C(=O)NC1CCN(C(=O)c2ccc([N+](=O)[O-])cc2)CC1 (stereo unspecified)	7%	-24%	-5	4	0%	-2%
CCOC(=O)c1cc(C#N)c(C)nc1N(CC)CC	4%	-5%	23	9	-7%	15%
COC(=O)c1cn(C(=O)c2ccc3c(c2)OCO3)c2ccccc12	.	16µM*	.	-19	.	?
Cc1ccc(-c2nc(-c3ccncc3)no2)cc1Cl	?	-4%	-13	9	.	7%
COc1cc(C(=O)CCN2CCC(c3ccccc3)C2)cc(OC)c1OC (stereo unspecified)	11%	5.8µM*	1	-105*	7%	4.6µM*
Cc1cc(C(O)c2ncc(-c3cccc4ccccc34)[nH]2)ccc1F (stereo unspecified)	.	?	.	-14	.	?
CCOC(=O)c1cccc(NC(=O)c2ccc3c(c2)nnn3C2CCCC2)c1	.	?	.	.	-3%	?
NC(=O)c1c(NC(=O)c2ccc(N3C(=O)CCC3=O)cc2)sc2c1CCCC2	-6%	-17%	5	?	2%	7%
COc1ccc(CN(Cc2ccccn2)C(=O)CN2C(=O)C(C)Oc3ccccc32)cc1 (stereo unspecified)	?	21µM*	22	-5	1%	?
CC(=O)c1c(C(C)=O)c(C)n(-c2cccc([N+](=O)[O-])c2)c1C	4%	0%	5	-5	1%	0%
SMILES	ELG1 repair inh	DT40 TDP1 no CPT	Giardia kill	IL-1B inflam inh	TDP1 block	DT40 TDP1 CPT
CCOc1ccc(-c2nnc3ccc(SCC(=O)Nc4nc5ccccc5s4)nn23)cc1	7.3µM*	18µM*	-9	15	7%	?
Cc1ccc(C(=O)NC(=S)NNC(=O)c2ccc([N+](=O)[O-])cc2)cc1	18%	15µM*	-1	52	.	?
CCOC(=O)c1cc2ccccc2n1C1CCN(CCc2ccccc2)CC1	.	7.3µM*	.	-19	.	9.2µM*
COC(=O)[C@@]12CCCN1[C@H](c1ccc(-c3ccc(OC)cc3)cc1)[C@@H]1C(=O)N(C)C(=O)[C@@H]12	-29%	21µM*	16	7	2%	18µM*
CC(C)C(N)c1csc(Nc2ccc(C(=O)NCCCO)cn2)n1 (stereo unspecified)	.	-6%	.	6	.	-1%
COc1ccc(OC)c(NC(=O)c2c(NC(=O)CNCc3ccco3)sc3c2CCC3)c1	-23%	3.7µM*	9	-10	8%	-113%
COC(=O)c1cn(NC(=O)c2ccccc2[N+](=O)[O-])c(=O)c2ccccc12	-2%	?	-5	-11	4%	23%
CCC1CN(C(=O)N2CCC(C(=O)NCc3ccc(F)cc3)CC2)c2ccccc2O1 (stereo unspecified)	-14%	-14%	1	17	2%	-30%
CCOc1ccccc1NC(=O)C1CCN(C(=O)c2cccs2)CC1	-2%	-1%	-7	5	-1%	5%
C[C@H]1CN([C@@H](C)CO)S(=O)(=O)c2ccc(-c3ccc(C#N)cc3)cc2O[C@H]1CN(C)C(=O)CN(C)C	.	6%	.	13	.	-3%
Cc1c(C(=O)Nc2ccc(Cl)cc2)c2ccccn2c1CCc1ccncc1	?	?	8	-59*	3%	?
CC(C)(C)NC(=O)C(=O)NNC(=O)COc1ccc(Br)cc1	9%	?	-8	-9	7%	-11%
Cc1noc(C)c1C(=O)N1CCC(C(=O)c2ccccc2)CC1	-24%	-6%	0	4	1%	3%
O=S(=O)(c1nccs1)N1CCN(c2nc(-c3cccs3)nc3ccccc23)CC1	.	11µM*	2	.	0%	?
CCOc1ccc(CCNC(=O)C2=C(C)C(=O)OC23CCCCC3)cc1	.	-12%	.	.	3%	-27%

High-throughput results deposited in PubChem by National Center for Advancing Translational Sciences (NCATS).
